Test results from the supplement of paper PMC10849652.
About 7,900 targets were measured; listed, in parts, are those with a hit and a random draw of the rest. About 0.6% of all pairs of compound and target were hits.

Tests used:
Test in all cases: log2 fold change, soluble protein after heating vs DMSO (PISA); higher = thermal stabilisation; K562 cells, 10 uM, 30 min; active = over 0.2 and 3.5 SD of the protein, either way, in both replicates (recomputed)
IRAK-1-4 Inhibitor I = compound: C1COCCN1CCN2C3=CC=CC=C3N=C2NC(=O)C4=CC(=CC=C4)[N+](=O)[O-] [IRAK-1-4 Inhibitor I]
Procedure, shortened: (§1)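 For each measurement, 10 μM compound was applied for 30 min to K562 cells at 2×10^6 cells/mL. Aliquots were heated for 3 min across 48°C-58°C, pooled, and extracted in PBS with 0.5% NP-40 at 4°C; the supernatant after 21,000xg for 90 min was soluble protein. This was quantified by TMTpro 16plex LC-MS/MS with channel sums equalised, and thermal stability was reported relative to control samples from duplicates, on a log2 fold-change scale.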

ibrutinib = compound: C=CC(=O)N1CCC[C@@H](n2nc(-c3ccc(Oc4ccccc4)cc3)c3c(N)ncnc32)C1 [ibrutinib]
Procedure, shortened: as §1

[1] = compound: CC(=O)c1cnc2ccc(-c3cc(Cl)c(O)c(Cl)c3)nc2c1N[C@H]1CC[C@H](CN(C)C)CC1
Procedure, shortened: as §1

ralimetinib = compound: CC(C)(C)Cn1c(N)nc2ccc(-c3[nH]c(C(C)(C)C)nc3-c3ccc(F)cc3)nc21 [ralimetinib]
Procedure, shortened: as §1

[2] = compound: CC(C)(O)CC(=O)NCCn1ccc2ncnc(Nc3ccc(Oc4cccc(C(F)(F)F)c4)c(Cl)c3)c21
Procedure, shortened: as §1

[3] = compound: CC(C)C1=C2N=C(C=C(N2N=C1)NCC3=CC=CC=C3)NCCCCCCN
Procedure, shortened: as §1

[4] = compound: CC(C)C[C@@H](C=O)NC(=O)[C@H](CC(C)C)NC(=O)[C@H](CC(C)C)NC(=O)OCc1ccccc1
Procedure, shortened: as §1

pinometostat = compound: CC(C)N(C[C@H]1O[C@@H](n2cnc3c(N)ncnc32)[C@H](O)[C@@H]1O)[C@H]1C[C@@H](CCc2nc3cc(C(C)(C)C)ccc3[nH]2)C1 [pinometostat]
Procedure, shortened: as §1

[5] = compound: CC1=C(C(CC(=O)N1)C2=CC=C(C=C2)C(F)(F)F)C(=O)NC3=C(C=C4C(=C3)C=NN4)F
Procedure, shortened: as §1

[6] = compound: CC1=C(C2=C(C=C1)C(=O)C3=CC=CC=C3N2CCCN)C
Procedure, shortened: as §1

[7] = compound: CC1=C(C=C(C=C1)NC(=O)C2=CC(=CC=C2)C(C)(C)C#N)NC3=CC4=C(C=C3)N=CN(C4=O)C
Procedure, shortened: as §1

[8] = compound: CC1=C(C=C(C=C1)NC(=O)C2=CC(=CC=C2)N(C)C)NC(=O)C3=CC=C(C=C3)O
Procedure, shortened: as §1

[9] = compound: CC1=CC=C(C=C1)SC2=C3C=C(SC3=CN=C2)C(=O)N
Procedure, shortened: as §1

[10] = compound: CC1=NC(=CC=C1)C2=C(N=C(N2)C(C)(C)C)C3=CC4=NC=CN=C4C=C3
Procedure, shortened: as §1

Nexturastat A = compound: CCCCN(Cc1ccc(C(=O)NO)cc1)C(=O)Nc1ccccc1 [Nexturastat A]
Procedure, shortened: as §1

vemurafenib = compound: CCCS(=O)(=O)Nc1ccc(F)c(C(=O)c2c[nH]c3ncc(-c4ccc(Cl)cc4)cc23)c1F [vemurafenib]
Procedure, shortened: as §1

[11] = compound: CCCS(=O)(=O)Nc1ccc(F)c(C(=O)c2c[nH]c3ncc(Cl)cc23)c1F
Procedure, shortened: as §1

[12] = compound: CCCc1cc(C)[nH]c(=O)c1CNC(=O)c1cc(-c2ccnc(N3CCN(C)CC3)c2)cc2c1cnn2C(C)C
Procedure, shortened: as §1

givinostat = compound: CCN(CC)Cc1ccc2cc(COC(=O)Nc3ccc(C(=O)NO)cc3)ccc2c1 [givinostat]
Procedure, shortened: as §1

barasertib = compound: CCN(CCCOc1ccc2c(Nc3cc(CC(=O)Nc4cccc(F)c4)[nH]n3)ncnc2c1)CCOP(=O)(O)O [barasertib]
Procedure, shortened: as §1

Measured: log2 fold change

CWC27 (UniProt Q6UX04)
inactive: IRAK-1-4 Inhibitor I -0.045 | ibrutinib -0.111 | [1] -0.133 | ralimetinib 0.048 | [2] -0.08 | [3] 0.018 | [4] -0.007 | pinometostat -0.023 | [5] -0.045 | [6] 0.199 | [7] -0.001 | [8] -0.035 | [9] 0.002 | [10] 0.021 | Nexturastat A -0.029 | vemurafenib 0.128 | [11] 0.112 | [12] 0.009 | givinostat 0.082 | barasertib 0.073

EMD (UniProt P50402)
Sequence of UniProt P50402 (P50402 whole entry, looked up): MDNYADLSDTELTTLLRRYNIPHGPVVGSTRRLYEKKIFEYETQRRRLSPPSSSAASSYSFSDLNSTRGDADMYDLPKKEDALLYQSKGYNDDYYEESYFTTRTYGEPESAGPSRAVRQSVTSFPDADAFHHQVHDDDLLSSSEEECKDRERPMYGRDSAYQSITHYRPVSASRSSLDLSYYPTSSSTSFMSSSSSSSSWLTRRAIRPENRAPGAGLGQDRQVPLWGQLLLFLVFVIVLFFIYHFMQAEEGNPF
inactive: IRAK-1-4 Inhibitor I 0.039 | ibrutinib 0.009 | [1] -0.021 | ralimetinib -0.004 | [2] 0.028 | [3] -0.114 | [4] 0.034 | pinometostat 0.013 | [5] 0.021 | [6] -0.042 | [7] -0.056 | [8] 0.011 | [9] -0.076 | [10] -0.04 | Nexturastat A 0.059 | vemurafenib -0.015 | [11] 0.021 | [12] -0.092 | givinostat 0.002 | barasertib 0.002

DEGS1 (UniProt O15121)
inactive: ibrutinib 0.049 | [1] 0.066 | [2] 0.013 | [3] 0.074 | [5] -0.118 | [6] 0.197 | [7] -0.088 | [9] 0.003 | Nexturastat A -0.062 | vemurafenib -0.185 | [11] 0.033 | [12] -0.053 | givinostat -0.023 | barasertib -0.018

EID1 (UniProt Q9Y6B2)
Sequence of UniProt Q9Y6B2 (Q9Y6B2 whole entry, looked up): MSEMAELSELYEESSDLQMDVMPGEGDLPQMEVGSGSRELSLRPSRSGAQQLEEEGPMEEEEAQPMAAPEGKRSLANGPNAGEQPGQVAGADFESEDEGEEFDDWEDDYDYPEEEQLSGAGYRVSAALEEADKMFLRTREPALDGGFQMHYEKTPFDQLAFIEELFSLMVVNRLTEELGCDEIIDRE
inactive: [2] 0.002 | [3] 0.05 | [5] 0.05 | [6] -0.281 | [7] -0.047 | [9] 0.019 | Nexturastat A 0.18 | [11] -0.107 | [12] 0.135 | givinostat -0.134

ENTR1 (UniProt Q96C92)
Sequence of UniProt Q96C92 (Q96C92 whole entry, looked up): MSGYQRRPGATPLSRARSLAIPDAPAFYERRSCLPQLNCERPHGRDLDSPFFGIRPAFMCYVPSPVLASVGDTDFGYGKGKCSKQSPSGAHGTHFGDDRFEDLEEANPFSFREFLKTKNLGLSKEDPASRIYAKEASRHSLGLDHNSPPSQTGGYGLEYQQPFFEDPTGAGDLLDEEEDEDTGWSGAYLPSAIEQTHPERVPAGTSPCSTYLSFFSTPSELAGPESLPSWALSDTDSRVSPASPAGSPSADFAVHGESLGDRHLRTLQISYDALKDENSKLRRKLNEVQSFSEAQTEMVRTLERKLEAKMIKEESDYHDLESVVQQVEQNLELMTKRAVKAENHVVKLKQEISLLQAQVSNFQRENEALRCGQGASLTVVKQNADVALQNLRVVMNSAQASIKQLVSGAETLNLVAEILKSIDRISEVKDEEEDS
inactive: [3] -0.156 | [9] -0.091 | vemurafenib 0.06 | [11] -0.105 | givinostat 0.062

ELF1 (UniProt P32519)
Sequence of UniProt P32519 (P32519 whole entry, looked up): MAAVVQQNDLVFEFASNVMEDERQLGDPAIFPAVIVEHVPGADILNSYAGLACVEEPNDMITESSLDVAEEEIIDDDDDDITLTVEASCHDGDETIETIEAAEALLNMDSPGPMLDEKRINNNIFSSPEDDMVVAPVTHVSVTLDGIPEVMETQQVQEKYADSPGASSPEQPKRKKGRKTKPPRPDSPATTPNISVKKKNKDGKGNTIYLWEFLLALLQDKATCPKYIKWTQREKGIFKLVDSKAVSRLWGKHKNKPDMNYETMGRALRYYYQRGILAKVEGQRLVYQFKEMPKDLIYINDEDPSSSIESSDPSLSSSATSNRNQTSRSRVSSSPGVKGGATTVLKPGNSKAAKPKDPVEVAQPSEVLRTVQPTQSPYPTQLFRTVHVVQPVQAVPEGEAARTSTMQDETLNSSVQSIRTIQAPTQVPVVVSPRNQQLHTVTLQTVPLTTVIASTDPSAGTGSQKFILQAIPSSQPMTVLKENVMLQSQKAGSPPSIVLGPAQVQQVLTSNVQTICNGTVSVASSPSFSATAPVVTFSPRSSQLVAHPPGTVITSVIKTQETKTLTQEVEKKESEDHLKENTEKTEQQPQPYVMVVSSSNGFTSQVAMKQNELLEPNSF
active: [2] -0.567
inactive: IRAK-1-4 Inhibitor I -0.12 | [1] 0.143 | ralimetinib 0.186 | [3] -0.072 | [4] -0.076 | pinometostat 0.053 | [5] -0.22 | [6] -0.473 | [7] 0.056 | [8] -0.05 | [9] 0 | [10] 0.033 | Nexturastat A -0.051 | [11] 0.091 | givinostat 0.152

ENTPD7 (UniProt Q9NQZ7)
inactive: IRAK-1-4 Inhibitor I -0.146 | ibrutinib -0.013 | [2] 0.181 | [3] -0.043 | pinometostat -0.009 | [5] -0.022 | [6] -0.016 | [7] -0.033 | [9] 0.012 | [10] 0.142 | Nexturastat A 0.047 | [11] -0.1 | [12] -0.068 | givinostat 0 | barasertib -0.009

DDB1 isoform 2 (UniProt Q16531)
inactive: ibrutinib -0.034 | [2] 0.078 | [7] -0.144 | Nexturastat A -0.061 | barasertib 0.116

EDRF1 (UniProt Q3B7T1)
inactive: ibrutinib 0.068 | ralimetinib 0.04 | [2] 0.048 | [3] 0.004 | [4] 0.066 | [7] -0.022 | [8] 0.21 | Nexturastat A -0.042 | [12] 0.019 | givinostat 0.114 | barasertib -0.036

CWF19L2 (UniProt Q2TBE0)
inactive: IRAK-1-4 Inhibitor I 0.029 | [1] -0.075 | ralimetinib 0.014 | [3] 0.184 | [4] 0.02 | pinometostat 0.098 | [6] 0.106 | [7] -0.048 | [8] 0.046 | [9] 0.166 | [10] -0.038 | [11] -0.057 | givinostat 0.035

CTNNBL1 (UniProt Q8WYA6)
inactive: ibrutinib 0.046 | [9] 0.185 | vemurafenib -0.02 | [11] -0.166 | barasertib 0.012

ELOVL7 (UniProt A1L3X0)
Sequence of UniProt A1L3X0 (A1L3X0 whole entry, looked up): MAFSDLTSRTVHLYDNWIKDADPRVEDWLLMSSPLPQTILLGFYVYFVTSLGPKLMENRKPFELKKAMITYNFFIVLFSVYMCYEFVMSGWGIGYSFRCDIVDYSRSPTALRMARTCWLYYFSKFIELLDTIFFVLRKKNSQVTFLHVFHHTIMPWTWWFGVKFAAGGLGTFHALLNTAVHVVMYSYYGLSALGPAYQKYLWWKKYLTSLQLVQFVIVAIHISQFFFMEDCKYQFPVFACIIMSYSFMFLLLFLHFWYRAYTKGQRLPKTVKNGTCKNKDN
active: [3] -0.617
inactive: [1] 0.059 | [2] -0.177 | [6] 0.062 | Nexturastat A 0.016 | givinostat 0.034

FAM160A2 isoform 2 (UniProt Q8N612)
Sequence of UniProt Q8N612 (Q8N612 whole entry, looked up): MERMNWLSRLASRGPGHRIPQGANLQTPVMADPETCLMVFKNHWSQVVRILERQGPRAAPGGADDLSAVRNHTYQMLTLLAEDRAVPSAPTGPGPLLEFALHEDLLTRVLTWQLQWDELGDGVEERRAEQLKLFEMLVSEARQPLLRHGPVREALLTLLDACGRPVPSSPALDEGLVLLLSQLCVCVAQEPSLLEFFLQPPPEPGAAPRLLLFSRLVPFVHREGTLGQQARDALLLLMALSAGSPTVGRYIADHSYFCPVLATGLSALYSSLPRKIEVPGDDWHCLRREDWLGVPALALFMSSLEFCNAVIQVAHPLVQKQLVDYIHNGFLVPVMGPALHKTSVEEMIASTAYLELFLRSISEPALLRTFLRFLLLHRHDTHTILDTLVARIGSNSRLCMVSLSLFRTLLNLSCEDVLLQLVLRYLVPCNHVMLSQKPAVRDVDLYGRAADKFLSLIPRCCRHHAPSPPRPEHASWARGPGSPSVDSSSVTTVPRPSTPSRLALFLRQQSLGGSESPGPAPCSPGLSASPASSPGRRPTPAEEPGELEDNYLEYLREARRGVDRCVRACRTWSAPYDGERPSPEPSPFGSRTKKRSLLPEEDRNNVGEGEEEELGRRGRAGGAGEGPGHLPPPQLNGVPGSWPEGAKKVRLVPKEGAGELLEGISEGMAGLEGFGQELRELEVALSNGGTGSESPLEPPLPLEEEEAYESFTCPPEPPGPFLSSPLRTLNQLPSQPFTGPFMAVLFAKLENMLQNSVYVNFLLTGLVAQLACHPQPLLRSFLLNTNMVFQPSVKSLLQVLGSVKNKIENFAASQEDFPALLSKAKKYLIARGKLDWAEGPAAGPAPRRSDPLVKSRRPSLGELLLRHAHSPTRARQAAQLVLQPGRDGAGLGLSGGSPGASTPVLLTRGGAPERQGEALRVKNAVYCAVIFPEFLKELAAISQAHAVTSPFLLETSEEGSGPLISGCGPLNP
inactive: IRAK-1-4 Inhibitor I 0.029 | ibrutinib -0.003 | ralimetinib -0.029 | [2] -0.326 | [4] 0.013 | pinometostat 0.004 | [5] -0.146 | [6] 0.102 | [8] 0.134 | [10] 0.016 | Nexturastat A -0.066 | vemurafenib -0.164 | [12] -0.172 | barasertib 0.109

EHBP1 (UniProt Q8NDI1)
Sequence of UniProt Q8NDI1 (Q8NDI1 whole entry, looked up): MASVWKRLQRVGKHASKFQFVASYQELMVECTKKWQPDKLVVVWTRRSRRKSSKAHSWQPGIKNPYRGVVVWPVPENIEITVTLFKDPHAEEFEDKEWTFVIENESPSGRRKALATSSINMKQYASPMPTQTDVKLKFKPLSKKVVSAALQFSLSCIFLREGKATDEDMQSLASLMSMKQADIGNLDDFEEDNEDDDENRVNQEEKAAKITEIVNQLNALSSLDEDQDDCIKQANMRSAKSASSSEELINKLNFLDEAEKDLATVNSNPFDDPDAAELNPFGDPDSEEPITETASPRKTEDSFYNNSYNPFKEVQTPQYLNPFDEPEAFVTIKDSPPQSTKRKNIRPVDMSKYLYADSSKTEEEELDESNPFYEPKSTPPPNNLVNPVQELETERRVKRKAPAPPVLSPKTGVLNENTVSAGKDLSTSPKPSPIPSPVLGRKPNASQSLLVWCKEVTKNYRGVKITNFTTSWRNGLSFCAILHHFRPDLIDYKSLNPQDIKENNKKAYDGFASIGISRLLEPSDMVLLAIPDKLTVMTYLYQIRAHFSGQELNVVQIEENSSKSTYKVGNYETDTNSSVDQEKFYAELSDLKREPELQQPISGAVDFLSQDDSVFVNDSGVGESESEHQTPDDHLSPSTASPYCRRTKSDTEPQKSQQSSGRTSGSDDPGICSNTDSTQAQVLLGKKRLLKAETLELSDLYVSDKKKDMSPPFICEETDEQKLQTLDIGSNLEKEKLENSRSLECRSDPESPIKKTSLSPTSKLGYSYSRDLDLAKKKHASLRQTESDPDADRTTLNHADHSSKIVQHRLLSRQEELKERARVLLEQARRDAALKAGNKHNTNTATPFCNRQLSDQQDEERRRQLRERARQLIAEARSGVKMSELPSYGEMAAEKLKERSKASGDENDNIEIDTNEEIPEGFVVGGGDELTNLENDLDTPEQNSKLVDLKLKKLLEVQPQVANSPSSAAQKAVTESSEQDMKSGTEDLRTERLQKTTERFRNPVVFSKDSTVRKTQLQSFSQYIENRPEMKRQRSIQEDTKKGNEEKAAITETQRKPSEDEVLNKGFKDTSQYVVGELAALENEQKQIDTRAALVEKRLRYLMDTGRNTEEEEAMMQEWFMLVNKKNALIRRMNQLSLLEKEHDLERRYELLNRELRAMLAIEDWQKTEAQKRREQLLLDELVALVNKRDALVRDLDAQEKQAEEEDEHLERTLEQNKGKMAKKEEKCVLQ
inactive: [1] 0.018 | [6] -0.003 | [12] -0.028

DCAF4 (UniProt Q8WV16)
Sequence of UniProt Q8WV16 (Q8WV16 whole entry, looked up): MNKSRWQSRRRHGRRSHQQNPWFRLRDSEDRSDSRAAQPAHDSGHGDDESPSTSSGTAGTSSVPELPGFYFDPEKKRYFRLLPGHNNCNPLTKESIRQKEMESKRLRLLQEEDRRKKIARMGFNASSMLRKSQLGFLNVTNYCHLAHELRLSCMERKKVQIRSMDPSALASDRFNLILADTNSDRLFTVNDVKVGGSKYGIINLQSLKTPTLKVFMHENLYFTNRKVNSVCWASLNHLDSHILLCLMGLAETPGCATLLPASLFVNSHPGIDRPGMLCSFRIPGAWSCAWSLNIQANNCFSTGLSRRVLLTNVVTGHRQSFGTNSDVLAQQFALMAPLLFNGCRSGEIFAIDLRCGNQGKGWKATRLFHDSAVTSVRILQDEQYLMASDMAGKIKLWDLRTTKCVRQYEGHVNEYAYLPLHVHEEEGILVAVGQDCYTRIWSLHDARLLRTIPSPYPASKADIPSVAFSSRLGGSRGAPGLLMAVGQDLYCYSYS
inactive: ralimetinib -0.026 | [2] -0.019 | [4] -0.042 | [5] 0.043 | [7] 0.03 | [8] 0.072 | Nexturastat A -0.132 | [12] -0.061

DNAH10 (UniProt Q8IVF4)
inactive: IRAK-1-4 Inhibitor I 0.004 | ibrutinib 0.018 | [2] -0.127 | [3] 0.162 | pinometostat -0.106 | [5] -0.154 | [6] -0.022 | [7] -0.034 | [10] -0.114 | Nexturastat A 0.434 | vemurafenib -0.067 | [12] -0.269 | givinostat 0.307 | barasertib 0.014

DDX46, A0A0C4DG89
inactive: [2] -0.123 | [5] -0.005 | Nexturastat A 0.058 | [12] 0.149

DCAF12 (UniProt Q5T6F0)
inactive: [7] -0.136 | [12] 0.08

DNAJB1 (UniProt M0R128)
inactive: ibrutinib -0.077 | [6] 0.111 | vemurafenib -0.002 | barasertib 0.135

F2RL3 (UniProt Q96RI0)
Sequence of UniProt Q96RI0 (Q96RI0 whole entry, looked up): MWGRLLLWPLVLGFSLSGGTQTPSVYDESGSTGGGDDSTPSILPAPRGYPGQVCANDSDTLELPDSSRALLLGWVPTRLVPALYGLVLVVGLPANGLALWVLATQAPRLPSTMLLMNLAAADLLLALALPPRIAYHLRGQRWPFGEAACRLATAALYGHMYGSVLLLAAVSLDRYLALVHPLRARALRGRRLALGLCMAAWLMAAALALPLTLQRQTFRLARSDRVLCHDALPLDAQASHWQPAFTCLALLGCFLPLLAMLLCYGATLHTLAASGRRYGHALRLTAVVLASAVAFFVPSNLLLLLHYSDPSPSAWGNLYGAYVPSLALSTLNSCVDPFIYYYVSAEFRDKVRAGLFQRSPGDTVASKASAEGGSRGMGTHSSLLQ
inactive: [1] 0.02 | ralimetinib -0.084 | [3] 0.081 | [4] 0.021 | [6] 0.1 | [8] 0.032 | [9] 0.053 | vemurafenib -0.156 | [11] 0.035 | givinostat -0.06

FADS1 (UniProt F5GYH4)
inactive: IRAK-1-4 Inhibitor I 0.02 | ibrutinib -0.093 | pinometostat 0.075 | [6] -0.097 | [10] -0.254 | vemurafenib -0.052 | barasertib 0.024

DHPS (UniProt M0R1T2)
inactive: ibrutinib 0.124 | [7] 0.118 | barasertib 0.11
